In the supplement of paper PMC10477191:
± gives the standard deviation of the averaged measurements.

test system: Drosophila ezoana antennal basiconic sensillum ab5; experiment: odor-evoked OSN spike response (post minus pre-stimulus); higher = stronger neuronal excitation; details: odor dilution: 10^-4
Procedure: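 Single sensillum recordings from antennal basiconic sensilla of D. ezoana. A 500 ms pulse of odorant (10^-4 in mineral oil or DMSO) was delivered; the response is the change in action potential frequency between the 1 s pre- and post-stimulus windows (spikes/s).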

Row | Compound | odor-evoked OSN spike response [spikes/s]
1 | CC(=O)c1ccccc1 [Acetophenone] | 77.7 ± 24
2 | COc1cccc(OC)c1O [Phenol, 2,6-dimethoxy- (powder)] | 86.2 ± 29
3 | CC(=O)OC/C=C(\C)CCC=C(C)C [geranyl acetate] | 112 ± 41
